Test results reported in PubChem BioAssay (EPA / NIEHS).
Results filed as inconclusive are left out. Active and inactive are the calls of the source. The calls were made as follows, unless noted: active = hit-call score of the fitted dose curve at least 0.9, where 1 is the maximum; inactive = score below 0.9.

How the values were obtained:
[1] = biological target: Estrogen receptor (Homo sapiens) (UniProt P03372); assay: CCTE_Deisenroth_AIME_384WELL_LUC_Active: CCTE's 384-well Estrogen Receptor Transactivation Assay with AIME metabolic competence (ERTA luciferase; metabolism positive), Deisenroth Lab (AID 2284030; active = hit-call score of the fitted dose curve at least 0.9, where 1 is the maximum)
Procedure, shortened: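 Estrogenic luciferase signal in VM7Luc4E2 cells is measured at 24 hour, after chemicals have been preconditioned 2 hours with PB/BNF-induced rat hepatic S9 in alginate. Gain of signal is fitted relative to 17beta-estradiol, across 0.002 - 200 uM.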

[2] = CCTE_Shafer_MEA_dev_firing_rate_mean: CCTE's Neural Network Formation Assay for Mean Firing Rate, Shafer Lab (AID 2284031)
Procedure, shortened: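 Primary rat cortical neurons on 48-well, 16-electrode MEAs (PEI-coated, laminin at plating), exposed from day 0 with compound renewed at DIV 5 and 9. Spikes recorded DIV 5, 7, 9, 12; well-mean firing rate collapsed to trapezoidal AUC, loss-of-signal vs DMSO.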

[3] = CCTE_Shafer_MEA_dev_per_burst_spike_percent: CCTE's Neural Network Formation Assay for Percent of Spikes in a Burst, Shafer Lab (AID 2284032)
Procedure, shortened: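 Rat primary cortical neurons on 16-electrode MEA wells, dosed from plating day 0 for 12 days with renewal on DIV 5 and 9; spikes-in-bursts percentage averaged over bursting electrodes, collapsed as AUC across days 5, 7, 9, 12; loss direction versus DMSO.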

[4] = CCTE_Deisenroth_AIME_384WELL_CTox_Active: Cytotoxicity Assessment (CTOX) in CCTE's 384-well Estrogen Receptor Transactivation Assay with AIME metabolic competence (metabolism positive), Deisenroth Lab (AID 2284037; active = hit-call score of the fitted dose curve at least 0.9, where 1 is the maximum;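 also: chemicals first conditioned 2 h by alginate-bound induced rat liver S9 before cells; activity means signal loss indicating cell death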)
Procedure, shortened: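 Chemicals pre-incubated 2 hours with alginate-immobilised phenobarbital/beta-naphthoflavone-induced male Sprague Dawley rat liver S9, then conditioned medium applied 24 hour to VM7Luc4E2 cells. Viability by fluorogenic protease substrate; 10-point series 0.002 - 200 uM.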

[5] = biological target: Estrogen receptor (Homo sapiens) (UniProt P03372); assay: CCTE_Deisenroth_AIME_384WELL_LUC_Inactive: CCTE's 384-well Estrogen Receptor Transactivation Assay without AIME metabolic competence (ERTA luciferase; metabolism negative), Deisenroth Lab (AID 2284038; active = hit-call score of the fitted dose curve at least 0.9, where 1 is the maximum;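 also: VM7Luc4E2 breast cells given medium preincubated 2 h with S9-free microspheres; hits raise estrogen receptor luciferase signal so potencies reflect agonists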)
Procedure, shortened: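 Chemicals (10-point series, 0.002 - 200 uM) were incubated 2 hours with alginate-water microsphere lids lacking S9, then the conditioned medium was transferred to VM7Luc4E2 breast cells for 24 hour. Luciferase induction was read by bioluminescence, fitted upward relative to 17beta-estradiol.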

[6] = CCTE_Shafer_MEA_dev_active_electrodes_number: CCTE's Neural Network Formation Assay for Number of Active Electrodes, Shafer Lab (AID 2284040; active = hit-call score of the fitted dose curve at least 0.9, where 1 is the maximum)
Procedure, shortened: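 Rat cortical primary cultures, 1.5 x 10^5 cells/well, PEI-coated MEA, laminin drop. Continuous exposure DIV 0–12; full media/compound change DIV 5, 9. Readout: electrodes with mean firing ≥5 spikes/min; AUC across days; loss vs DMSO.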

[7] = biological target: Estrogen receptor (Homo sapiens) (UniProt P03372); assay: CCTE_Deisenroth_AIME_384WELL_LUC_Shift: CCTE's 384-well Estrogen Receptor Transactivation Assay with AIME metabolic competence data shift (ERTA luciferase; difference in metabolism positive and negative), Deisenroth Lab (AID 2284041);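 also: shift is response with S9 minus without S9 so positive means metabolism raised ER signal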
Procedure, shortened: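 Chemicals (0.002–200 uM, 10 points) pre-incubated 2 h with alginate-encapsulated induced male Sprague Dawley rat liver S9 or S9-free, then medium applied 24 h to VM7Luc4E2 cells; luciferase. Endpoint is per-concentration difference, S9-positive minus negative.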

[8] = CCTE_Shafer_MEA_dev_bursting_electrodes_number: CCTE's Neural Network Formation Assay for Number of Bursting Electrodes, Shafer Lab (AID 2284043; active = hit-call score of the fitted dose curve at least 0.9, where 1 is the maximum)
Procedure, shortened: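 Primary rat cortical neurons plated on 16-electrode MEA wells, exposed from day 0 with compound renewed at DIV 5 and 9. Electrodes bursting ≥1 burst per 2 min counted on days 5, 7, 9 and 12; trapezoidal AUC across days, fitted for loss versus DMSO.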

[9] = CCTE_Shafer_MEA_dev_per_burst_interspike_interval: CCTE's Neural Network Formation Assay for Burst Interspike Interval, Shafer Lab (AID 2284044);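 also: mean spike spacing inside bursts as AUC over recordings on days 5 7 9 12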
Procedure, shortened: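 Spontaneous activity of maturing rat cortical networks is recorded on DIV 5, 7, 9 and 12 under chronic compound exposure beginning at plating. Endpoint: burst interspike interval well-mean, collapsed into trapezoidal AUC and fitted in the negative direction relative to DMSO.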

[10] = CCTE_Shafer_MEA_dev_burst_duration_mean: CCTE's Neural Network Formation Assay for Mean Burst Duration, Shafer Lab (AID 2284045)
Procedure, shortened: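 Primary rat cortical neurons on 48-well 16-electrode MEA plates, exposed from day 0 with renewal at DIV 5 and 9; spontaneous activity recorded on days 5, 7, 9, 12. Well-mean burst duration across bursting electrodes, collapsed as trapezoidal AUC; DMSO baseline.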

[11] = CCTE_Shafer_MEA_dev_interburst_interval_mean: CCTE's Neural Network Formation Assay for Mean Interburst Interval, Shafer Lab (AID 2284046);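 also: well-mean interburst interval of bursting electrodes as AUC over four recording days; curve fitted for decrease in interburst interval relative to DMSO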
Procedure, shortened: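 Recordings on days 5, 7, 9 and 12 give well-mean interburst interval across actively bursting electrodes, summarized as area under the curve. Cultures: rat cortical neurons, continuous exposure from day 0, compound renewed at feeds; decrease analyzed versus DMSO.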

[12] = CCTE_Shafer_MEA_dev_inter_network_spike_interval_mean: CCTE's Neural Network Formation Assay for Mean Inter-network Spike Interval, Shafer Lab (AID 2284047)
Procedure, shortened: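 Primary rat cortical neurons on 16-electrode MEA wells, exposed from plating day 0 through DIV 12, compound renewed at DIV 5 and 9 media changes. Mean interval between network-spike peaks recorded DIV 5, 7, 9, 12; collapsed as trapezoidal AUC, fitted downward versus DMSO.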

[13] = CCTE_Shafer_MEA_dev_network_spike_number: CCTE's Neural Network Formation Assay for Number of Network Spikes, Shafer Lab (AID 2284048)
Procedure, shortened: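 Primary rat cortical neurons on PEI/laminin 48-well MEA plates, dosed from plating day 0 for 12 days, renewed at DIV 5 and 9. Network spike counts recorded DIV 5, 7, 9, 12, collapsed as trapezoidal AUC; DMSO baseline.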

[14] = CCTE_Shafer_MEA_dev_network_spike_peak: CCTE's Neural Network Formation Assay for Mean Number of Electrodes in Network Spike, Shafer Lab (AID 2284049)
Procedure, shortened: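 Network-spike peak electrode count from recordings on days 5, 7, 9 and 12 was combined as trapezoidal area under the curve. Rat cortical cultures were treated continuously from plating, with compound renewed at each feed (DIV 5, 9); fits versus DMSO.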

[15] = CCTE_Shafer_MEA_dev_spike_duration_mean: CCTE's Neural Network Formation Assay for Mean Spike Duration, Shafer Lab (AID 2284051);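 also: mean network spike duration pooled as area under curve over DIV 5 to 12 recordings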
Procedure, shortened: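 Primary rat cortical neurons on 16-electrode MEA wells (PEI-coated, laminin in plating drop), exposed from plating through DIV 12 with compound renewed at DIV 5 and 9. Mean network-spike duration recorded DIV 5, 7, 9, 12; trapezoidal AUC across days, DMSO baseline.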

[16] = CCTE_Shafer_MEA_dev_network_spike_duration_std: CCTE's Neural Network Formation Assay for Standard Deviation of Network Spike Duration, Shafer Lab (AID 2284052);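 also: area under curve of spike duration SD across recording days 5 to 12; hits are decreases in network spike duration SD versus DMSO vehicle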
Procedure, shortened: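 Primary rat cortical neurons on PEI-coated 16-electrode MEA wells, exposed from plating day 0 through day 12 with compound renewed at DIV 5 and 9. Network spike duration SD recorded on days 5, 7, 9, 12, collapsed as trapezoidal AUC; loss-of-signal fit versus DMSO.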

[17] = CCTE_Shafer_MEA_dev_per_network_spike_spike_number_mean: CCTE's Neural Network Formation Assay for Mean Number of Spikes in a Network Spike, Shafer Lab (AID 2284053)
Procedure, shortened: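 Primary rat cortical neurons on 48-well, 16-electrode MEA plates were exposed from plating to DIV 12, with dosing renewed on DIV 5 and 9. Spikes per network spike (0.05 s peak window) were recorded on DIV 5, 7, 9 and 12 and collapsed as trapezoidal AUC versus DMSO.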

[18] = CCTE_Shafer_MEA_dev_per_network_spike_spike_percent: CCTE's Neural Network Formation Assay for Percent of Spikes in a Network Spike, Shafer Lab (AID 2284054)
Procedure, shortened: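 Rat primary cortical neurons were grown on 48-well MEA plates (16 electrodes/well), exposed from plating day 0 through day 12, with treatment renewed on DIV 5 and 9. Percent of spikes within 0.05 s network-spike peaks was measured, summarised as AUC across days 5, 7, 9, 12.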

[19] = CCTE_Deisenroth_AIME_96WELL_CTox_Inactive: Cytotoxicity Assessment (CTOX) in CCTE's 96-well Estrogen Receptor Transactivation Assay without AIME metabolic competence (metabolism negative), Deisenroth Lab (AID 2284029; active = hit-call score of the fitted dose curve at least 0.9, where 1 is the maximum)
Procedure, shortened: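 Chemicals (10-point series, 0.002-200 uM) were incubated 2 h with alginate-water microspheres lacking S9. The conditioned medium was then transferred onto VM7Luc4E2 cells for 24 h. Viability was measured by protease-substrate cleavage to a fluorescent probe, with loss of signal fitted bidirectionally; n≥4 experimental replicates.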

Measured: AC50

Estrogen receptor (Homo sapiens), sequence (P03372 whole entry, looked up): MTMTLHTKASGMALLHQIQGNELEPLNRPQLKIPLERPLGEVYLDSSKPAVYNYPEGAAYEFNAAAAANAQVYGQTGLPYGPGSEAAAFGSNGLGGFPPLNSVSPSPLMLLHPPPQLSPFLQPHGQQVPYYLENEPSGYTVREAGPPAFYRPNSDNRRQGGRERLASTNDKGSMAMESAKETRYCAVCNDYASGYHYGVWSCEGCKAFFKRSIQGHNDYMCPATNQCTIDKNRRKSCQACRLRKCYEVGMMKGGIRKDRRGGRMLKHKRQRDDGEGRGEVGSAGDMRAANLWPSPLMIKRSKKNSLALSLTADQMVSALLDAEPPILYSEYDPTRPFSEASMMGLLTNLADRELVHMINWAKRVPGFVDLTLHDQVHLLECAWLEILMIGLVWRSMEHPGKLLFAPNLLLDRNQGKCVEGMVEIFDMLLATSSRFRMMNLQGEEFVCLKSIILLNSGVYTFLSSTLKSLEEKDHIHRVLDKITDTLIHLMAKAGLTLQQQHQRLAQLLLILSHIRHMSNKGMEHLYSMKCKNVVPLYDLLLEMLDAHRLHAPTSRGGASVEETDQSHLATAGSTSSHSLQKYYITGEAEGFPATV

OCCC(F)(F)C(F)(F)C(F)(F)C(F)(F)C(F)(F)C(F)(F)F
not listed: [19]
inactive: all other assays above

Oc1cc2ccccc2c2ccccc12
active: [4] 19 µM
inactive: [7]

C[C@@H]1C[C@H]2[C@@H]3CCC4=CC(=O)C=C[C@]4(C)[C@@]3(F)[C@@H](O)C[C@]2(C)[C@@]1(O)C(=O)COP(=O)(O)O
inactive: [4] | [7]

O=C(O)c1ccccc1C(c1ccc(O)cc1)c1ccc(O)cc1
inactive: [4]
active: [1] 123 µM | [5] 98.9 µM | [7] 126 µM

COCC(C)OCC(C)O (stereo not drawn)
inactive: [1] | [4] | [5] | [7]

N#C[C@@H]1CC(F)(F)CN1C(=O)CNC1CC2CCC(C1)N2c1ncccn1 (stereo partly drawn)
inactive: [1] | [4] | [5] | [7]

CCCCCCC(=O)O
inactive: [1] | [5] | [7]

CCCCOCCO
inactive: [1] | [5] | [7]

COc1ccc([N+](=O)[O-])cc1N
active: [4] 100 µM
inactive: [5] | [7]

c1ccc2c(c1)Cc1ccccc1-2
not listed: [1] | [4] | [5] | [7] | [19]
inactive: all other assays above

COc1cc(CCC(=O)CC(=O)CCc2ccc(O)c(OC)c2)ccc1O
active: [19] 164 µM
